Experimental data published in PubChem BioAssay (Tox21).
Results filed as inconclusive are left out. Calls of active or inactive are those of the source. Calls come from the whole dose curve.

Assays:
[1] = target: Acetylcholinesterase (Homo sapiens) (UniProt P22303); experiment: Acetylcholinesterase (AChE) small molecule antagonists: colormetric cell-based qHTS assay (AID 1347395); note: nearly all actives have a fitted effect of over 30% in size
Procedure, shortened: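 Cells (SH-SY5Y, 2,000 per well) are seeded and left overnight at 37 C. Compound is added for 30 min, then DTNB and acetylthiocholine for a further 90 min at 37 C before absorbance-based thiocholine detection.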

[2] = target: Acetylcholinesterase (Homo sapiens) (UniProt P22303); experiment: Acetylcholinesterase (AChE) small molecule antagonists: enzyme-based qHTS assay (AID 1347397); settings: Potency: AChE enzyme activity inhibition; outcome: AChE enzyme activity inhibition; note: nearly all actives have a fitted effect of over 55% in size
Procedure, shortened: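 Absorbance-based detection of thiocholine with DTNB served as the read-out. Recombinant human AChE was exposed to compound for 30 min at RT before a 10 min RT incubation with acetylthiocholine.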

[3] = target: Acetylcholinesterase (Homo sapiens) (UniProt P22303); experiment: Acetylcholinesterase (AChE) small molecule antagonists: fluorescence cell-based qHTS assay (AID 1347398); settings: Potency: AChE activity; outcome: AChE activity; note: nearly all actives have a fitted effect of over 50% in size
Procedure, shortened: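 Fluorimetric cell-based assay: intact SH-SY5Y cells, 30 min compound preincubation at 37 C, acetylthiocholine substrate with thiol probe Thiolite Green, 40 min RT development, fluorescence 490/520 nm.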

[4] = target: Acetylcholinesterase (Homo sapiens) (UniProt P22303); experiment: Acetylcholinesterase (AChE) small molecule antagonists: enzyme-based qHTS assay with human liver microsomes (AID 1347399); settings: Potency: qHTS inhibition; outcome: qHTS inhibition; note: nearly all actives have a fitted effect of over 60% in size
Procedure, shortened: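 Recombinant human AChE (50 mU/mL in the enzyme mix) and human liver microsomes (0.25 mg/mL final) were preincubated with compound and NADPH (0.25 mg/mL final) for 30 min at 37 C. Acetylthiocholine/DTNB was then added; thiocholine was read colorimetrically after 10 min at room temperature.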
% is set by controls: 0 for no effect and ±100 for the full control effect.

Acetylcholinesterase (Homo sapiens), sequence (P22303 whole entry, looked up): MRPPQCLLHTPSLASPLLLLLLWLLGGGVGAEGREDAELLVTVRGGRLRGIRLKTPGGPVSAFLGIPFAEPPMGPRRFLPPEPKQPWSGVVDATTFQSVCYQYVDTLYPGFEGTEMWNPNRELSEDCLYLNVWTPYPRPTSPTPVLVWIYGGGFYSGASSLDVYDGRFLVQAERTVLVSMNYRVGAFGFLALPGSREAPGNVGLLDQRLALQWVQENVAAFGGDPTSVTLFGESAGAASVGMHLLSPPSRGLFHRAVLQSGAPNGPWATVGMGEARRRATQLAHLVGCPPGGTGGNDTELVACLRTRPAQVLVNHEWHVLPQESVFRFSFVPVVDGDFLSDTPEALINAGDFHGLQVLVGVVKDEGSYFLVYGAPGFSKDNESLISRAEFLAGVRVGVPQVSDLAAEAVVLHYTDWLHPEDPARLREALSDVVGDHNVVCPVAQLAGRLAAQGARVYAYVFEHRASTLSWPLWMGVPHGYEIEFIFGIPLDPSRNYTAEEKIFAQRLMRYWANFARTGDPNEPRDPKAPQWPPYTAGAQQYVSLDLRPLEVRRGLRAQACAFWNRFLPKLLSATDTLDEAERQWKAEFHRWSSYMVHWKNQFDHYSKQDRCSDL

CC(C)(C)N(CCO)CCO
inactive: Potency [1] | Potency [2] | Potency [3] | Potency [4]

Cc1ccc(C(C)NC(=O)[C@@H](NC(=O)OC(C)C)C(C)C)cc1 (stereo not given in full)
inactive: Potency [1] | Potency [2] | Potency [3] | Potency [4]

CSSc1ccoc1C
inactive: Potency [1] | Potency [2] | Potency [3] | Potency [4]

O=C1CCCCCO1
inactive: Potency [1] | Potency [2] | Potency [3] | Potency [4]

COc1ccc(OC(=O)N(CC(=O)O)Cc2ccc(OCCc3nc(-c4ccccc4)oc3C)cc2)cc1
inactive: Potency [1] | Potency [2] | Potency [3] | Potency [4]

CC1=C(CC(=O)O)c2cc(F)ccc2/C1=C\c1ccc(S(C)(=O)=O)cc1
inactive: Potency [1] | Potency [2] | Potency [3] | Potency [4]

CC(C)OC(=O)C(C)N(C(=O)c1ccccc1)c1ccc(F)c(Cl)c1 (stereo not given)
inactive: Potency [1] | Potency [2] | Potency [3] | Potency [4]

Cc1cccc(C)c1NC(=O)CN(CC(=O)O)CC(=O)O
inactive: Potency [1] | Potency [2] | Potency [3] | Potency [4]

CCCCCCCCCCCCCCCC(=O)OC/C=C(C)/C=C/C=C(C)/C=C/C1=C(C)CCCC1(C)C
inactive: Potency [1] | Potency [2] | Potency [3] | Potency [4]

NCC1CCCC(CN)C1 (stereo not given)
inactive: Potency [1] | Potency [2] | Potency [3] | Potency [4]

Cc1c(C(=O)NN2CCCCC2)nn(-c2ccc(Cl)cc2Cl)c1-c1ccc(Cl)cc1
inactive: Potency [1] | Potency [2] | Potency [3] | Potency [4]

CCCCCOC(=O)CCCCC
inactive: Potency [1] | Potency [2] | Potency [3] | Potency [4]

CCOC(=O)C(C)O (stereo not given)
inactive: Potency [1] | Potency [2] | Potency [3] | Potency [4]

N#CCCOCCOCCC#N
inactive: Potency [1] | Potency [2] | Potency [3] | Potency [4]

C=C(C)[C@@H]1CCC2=CCC[C@@H](C)[C@]2(C)C1
inactive: Potency [1] | Potency [2] | Potency [3] | Potency [4]

O=C(O)c1cc(Cl)cc([N+](=O)[O-])c1Cl
inactive: Potency [1] | Potency [2] | Potency [3] | Potency [4]

CC(=O)c1cccnc1
inactive: Potency [1] | Potency [2] | Potency [3] | Potency [4]

CC(COc1ccccc1)NC(C)C(O)c1ccc(O)cc1 (stereo not given)
inactive: Potency [1] | Potency [2] | Potency [3] | Potency [4]

NC(=O)C1CO1 (stereo not given)
inactive: Potency [1] | Potency [2] | Potency [3] | Potency [4]

CCN(CC)c1ccc(C=O)cc1
inactive: Potency [1] | Potency [2] | Potency [3] | Potency [4]

Oc1ccc(Nc2ccccc2)cc1
inactive: Potency [1] | Potency [2] | Potency [3] | Potency [4]

CC(=O)Nc1ccccc1C
inactive: Potency [1] | Potency [2] | Potency [3] | Potency [4]

O=C1CC2(CCCC2)CC(=O)N1
inactive: Potency [1] | Potency [2] | Potency [3] | Potency [4]

COC(C)OC
inactive: Potency [1] | Potency [2] | Potency [3] | Potency [4]

Cc1cc(C)c(O)c(C(C)(C)C)c1
inactive: Potency [1] | Potency [2] | Potency [3] | Potency [4]

O=C1OC(=O)c2cc([N+](=O)[O-])ccc21
inactive: Potency [1] | Potency [2] | Potency [3] | Potency [4]

C=CC(=O)O
inactive: Potency [1] | Potency [2] | Potency [3] | Potency [4]

C1CCCCCCCCCCC1
inactive: activity, negative = inhibition [1] -0.403% [at 23.6 µM] | activity change, negative = inhibition [2] 0.515% [at 23.6 µM] | activity change, negative = inhibition [3] 7.82% [at 23.8 µM] | activity change, negative = inhibition [4] -0.0559% [at 23.6 µM]

O=[N+]([O-])c1cccc(I)c1
inactive: Potency [1] | Potency [2] | Potency [3] | Potency [4]

C=C(C)C(=O)NCCCN(C)C
inactive: Potency [1] | Potency [2] | Potency [3] | Potency [4]

CC(C)C(OC(=O)c1ccccc1)C(C)(C)COC(=O)c1ccccc1 (stereo not given)
inactive: Potency [1] | Potency [2] | Potency [3] | Potency [4]

C=CC(C)(CCC=C(C)C)OC(=O)CC(C)C (stereo not given)
inactive: Potency [1] | Potency [2] | Potency [3] | Potency [4]

CCCCCCOC(=O)c1ccccc1O
inactive: Potency [1] | Potency [2] | Potency [3] | Potency [4]

NC(=O)c1ccccc1[N+](=O)[O-]
inactive: Potency [1] | Potency [2] | Potency [3] | Potency [4]

CN(C)C(=O)Nc1ccc(Oc2ccc(Cl)cc2)cc1
inactive: Potency [1] | Potency [2] | Potency [3] | Potency [4]

CC(C)C1CCC(C(=O)N[C@H](Cc2ccccc2)C(=O)O)CC1 (stereo not given in full)
inactive: Potency [1] | Potency [2] | Potency [3] | Potency [4]

CCCCOC(=O)/C=C\C(=O)OCCCC
inactive: Potency [1] | Potency [2] | Potency [3] | Potency [4]

CC1=CCC(C(C)C)C=C1 (stereo not given)
inactive: Potency [1] | Potency [2] | Potency [3] | Potency [4]

CC(C)COC(=O)C(C)C
inactive: Potency [1] | Potency [2] | Potency [3] | Potency [4]

CC[C@H]1O[C@]2(CC[C@@H]1C)C[C@@H]1C[C@@H](C/C=C(\C)C[C@@H](C)/C=C/C=C3\CO[C@@H]4[C@H](O)C(C)=C[C@@H](C(=O)O1)[C@]34O)O2
inactive: Potency [1] | Potency [2] | Potency [3] | Potency [4]
